miR-122 inh: activators of miR-122 sensor in Huh7 cells | AID 623901 | activation, % at 12.5 µM | Huh7 psiCHECK-miR122 Renilla luciferase sensor, 48 h | 340,000 tested, 0.14% active;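 active means mean activation of 30% or more, with every replicate also reaching 30%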;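 further: 0% = median of neutral control wells and 100% = median of positive control wells; higher luciferase signal means stronger suppression of miR-122 activity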
* = called active by the depositor. The entries come from a sample that favours hits as a whole.

SMILES | miR-122 inh
C[C@@H]1CN([C@H](C)CO)C(=O)c2cc(-c3cccc(F)c3)cnc2O[C@@H]1CN(C)Cc1cncnc1 | -1.2
C[C@@H]1CN([C@@H](C)CO)C(=O)c2cc(Br)cnc2O[C@H]1CN(C)C(=O)Cc1ccccn1 | 6.1
COc1cc(Cl)cc(/C=N\NC(=O)c2ccc3c(c2)OCO3)c1O | 40.5*
C[C@@H]1CN([C@H](C)CO)C(=O)c2cc(-c3ccncc3)cnc2O[C@H]1CN(C)C(=O)C1CCOCC1 | 0.4
O=C(Nc1nc2ccc(S(=O)(=O)N3CCCC3)cc2s1)C1CCCCC1 | -130.4
C[C@H]1CN([C@@H](C)CO)C(=O)c2cc(C#Cc3ccc(F)cc3)cnc2O[C@H]1CN(C)C(=O)c1ccccc1F | 5.7
COCCNC(=O)C[C@@H]1CC[C@H]2[C@@H](COc3ccc(NC(C)=O)cc3C(=O)N2C)O1 | -183.3
C/C=C/c1ccc2c(c1)O[C@H](CN(C)S(=O)(=O)c1ccccc1OC)[C@@H](C)CN([C@H](C)CO)S2(=O)=O | -33.2
COc1cccc(-c2cnc3c(c2)C(=O)N([C@@H](C)CO)C[C@@H](C)[C@H](CN(C)Cc2cccnc2)O3)c1 | 0.2
Cc1cc(NS(=O)(=O)c2ccccc2)cc(Cl)c1O | -112.6
CCS(=O)(=O)Nc1ccc2c(c1)C(=O)N(C)C[C@H](OC)[C@@H](C)CN[C@@H](C)CO2 | -2.7
COCC#Cc1cnc2c(c1)C(=O)N([C@@H](C)CO)C[C@@H](C)[C@H](CN(C)C(=O)Cc1cccnc1)O2 | 3.9
COc1ccccc1-c1ccc2c(c1)O[C@H](CN(C)S(=O)(=O)c1ccccc1)[C@H](C)CN([C@H](C)CO)S2(=O)=O | -21.3
COc1cccc(OCc2cc(/C=N/Nc3ccc(C(=O)O)cc3)ccc2OC)c1 | 46.8*
C/C=C/c1ccc2c(c1)O[C@@H](CN(C)S(C)(=O)=O)[C@H](C)CN([C@H](C)CO)S2(=O)=O | -42.0
C=CCNC(=S)NNC(=O)Cn1c(-c2ccccc2)cc(=O)n2ncnc12 | 34.0*
CCC(=O)N(C)C[C@@H]1Oc2cc(C#Cc3cccnc3)ccc2S(=O)(=O)N([C@@H](C)CO)C[C@H]1C | -8.0
CCCC(=O)Nc1ccc2c(c1)OC[C@@H](C)N(C(C)=O)C[C@H](C)[C@@H](OC)CN(C)C2=O | -0.1
CC(=O)Oc1ccc2c(c1)C(=O)c1ccccc1CO2 | 34.7*
O=CN1CCN(C(=O)c2ccccc2F)CC1 | 33.9*
CCOc1ccc(Br)cc1S(=O)(=O)Nc1cccc(S(=O)(=O)N(C)c2ccccc2)c1 | -92.2
C[C@@H]1CN([C@@H](C)CO)C(=O)c2cc(C#Cc3cccc(F)c3)cnc2O[C@H]1CN(C)CC1CCOCC1 | 5.0
C[C@H]1CN([C@@H](C)CO)C(=O)c2cc(-c3cccc(F)c3)cnc2O[C@H]1CN(C)Cc1cncnc1 | 3.8
COc1ccc(OC)c(S(=O)(=O)Nc2ccc(C(C)=O)cc2)c1 | -99.6
Cc1ccc(NS(=O)(=O)c2ccc3c(c2)n(C)c(=O)n3C)cc1C | -90.1
SMILES | miR-122 inh
COc1cccc(-c2cnc3c(c2)C(=O)N([C@@H](C)CO)C[C@H](C)[C@H](CN(C)C(=O)CC2CC2)O3)c1 | 3.5
C[C@H](CO)N1C[C@H](C)[C@@H](CN(C)S(C)(=O)=O)Oc2cc(C3=CCCCC3)ccc2S1(=O)=O | -13.3
C[C@@H]1CN([C@H](C)CO)S(=O)(=O)c2ccc(C3=CCCCC3)cc2O[C@@H]1CN(C)C(=O)Nc1ccc2c(c1)OCO2 | 31.8*
O=S1(=O)c2ccc(Br)cc2N2CCC[C@H]2CN1Cc1ccccc1 | -140.0
CCC(=O)N(C)C[C@H]1Oc2cc(C#Cc3cccnc3)ccc2S(=O)(=O)N([C@@H](C)CO)C[C@H]1C | -15.6
C[C@@H]1CN([C@H](C)CO)S(=O)(=O)c2ccc(C#Cc3ccncc3)cc2O[C@@H]1CN(C)C(=O)C1CCCCC1 | 18.9
NCC12CC3CC(C1)CC(c1ccc(Br)cc1)(C3)C2 | 34.3*
C[C@@H]1CN([C@@H](C)CO)S(=O)(=O)c2ccc(-c3ccccc3)cc2O[C@H]1CN(C)C(=O)CN(C)C | 3.9
CCCC#Cc1cnc2c(c1)C(=O)N([C@@H](C)CO)C[C@@H](C)[C@@H](CN(C)C(=O)C1CC1)O2 | -5.0
C[C@@H]1CN([C@H](C)CO)S(=O)(=O)c2ccc(-c3cncnc3)cc2O[C@@H]1CN(C)C(=O)Cc1ccncc1 | 5.1
C[C@@H]1CN([C@@H](C)CO)S(=O)(=O)c2ccc(C#C[C@@H](C)O)cc2O[C@H]1CN(C)Cc1cccnc1 | 7.7
